About 83,000 compounds went through this panel and 20% of them were active in at least one assay; those are over-represented in the sample as a whole.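 A percent growth of 40 corresponds to 60% growth inhibition; 0 means no net growth; -100 means all cells died. Active threshold: below 10.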 Calls of active or inactive are those of the source.
How the values were obtained:
Assay in all cases: NCI-60 one-dose screen, 48 h (100 = growth as untreated, 0 = no growth, -100 = all killed)
Conditions in all cases: 10 µM unless noted
[1] = tested on: HCT-15 colon
[2] = tested on: HT29 colon
[3] = tested on: SNB-75 CNS
[4] = tested on: SNB-19 CNS
[5] = tested on: U251 CNS
[6] = tested on: PC-3 prostate
[7] = tested on: SK-MEL-5 melanoma
[8] = tested on: UACC-62 melanoma
[9] = tested on: LOX IMVI melanoma
[10] = tested on: SK-MEL-28 melanoma
[11] = tested on: SK-MEL-2 melanoma
[12] = tested on: EKVX NSCLC
[13] = tested on: SN12C renal
[14] = tested on: UO-31 renal
[15] = tested on: TK-10 renal
[16] = tested on: ACHN renal
[17] = tested on: CAKI-1 renal
[18] = tested on: A498 renal
[19] = tested on: CCRF-CEM leukemia
[20] = tested on: MOLT-4 leukemia

Measured: growth

CCCCCCCCCCCCC1CCC(=O)O1 (stereo not given)
inactive: [1] 91.7% | [2] 90.6% | [3] 95% | [4] 98.3% | [5] 101% | [6] 95.8% | [7] 99.7% | [8] 98.5% | [9] 93.5% | [10] 96.4% | [11] 103% | [12] 92.7% | [13] 98.9% | [14] 92.5% | [15] 102% | [16] 97.3% | [17] 91.6% | [18] 96.2% | [19] 105% | [20] 95.5%

Oc1ccccc1-c1nnc(COc2ccc(Cl)cc2Cl)o1
inactive: [1] 27.4% | [2] 60.3% | [3] 86.6% | [4] 53.5% | [5] 41.5% | [6] 47.8% | [7] 32.3% | [8] 25.1% | [9] 25.5% | [10] 68.9% | [11] 37.9% | [12] 31.1% | [13] 52.6% | [14] 30.2% | [15] 63.7% | [16] 43.5% | [17] 41.5% | [18] 89.9% | [19] 15.5% | [20] 19.5%

O=c1oc2ccccc2cc1-c1cc(-c2ccc(-c3cc(-c4cc5ccccc5oc4=O)nc(-c4cc5ccccc5oc4=O)c3)cc2)cc(-c2cc3ccccc3oc2=O)n1
inactive: [1] 103% | [2] 108% | [3] 97.5% | [4] 96.9% | [5] 99.6% | [6] 101% | [7] 101% | [8] 99.1% | [9] 102% | [10] 108% | [11] 106% | [12] 96% | [13] 102% | [14] 88.3% | [15] 129% | [16] 100% | [17] 105% | [18] 98.1% | [19] 92.9% | [20] 86.8%

Cc1cc(N)cc(C)c1-c1c(Br)cc(N)cc1Br
inactive: [1] 32% | [4] 37.4% | [5] 22.2% | [6] 23.2% | [7] 21% | [8] 48.9% | [9] 16% | [10] 44.5% | [11] 26.6% | [12] 51.8% | [13] 47.9% | [14] 36.1% | [15] 22.3% | [16] 56.2% | [17] 35% | [18] 27.9% | [20] 35.1%
active: [2] 9.08% | [3] 2.44% | [19] 8.42%

COc1cccc(-c2cc(-c3cccs3)c(C#N)c(=O)[nH]2)c1
inactive: [1] 97.8% | [2] 116% | [3] 98.4% | [4] 99.9% | [5] 100% | [6] 103% | [7] 107% | [8] 96.3% | [9] 99.5% | [10] 115% | [11] 107% | [12] 106% | [13] 103% | [14] 89.4% | [15] 122% | [16] 102% | [17] 96.8% | [18] 100% | [19] 100% | [20] 107%

NC(CCC(=O)NC(CS)C(=O)NCC(=O)O)C(=O)O (stereo not given)
inactive: [1] 101% | [2] 106% | [3] 95.6% | [4] 99% | [5] 106% | [6] 81.5% | [7] 102% | [8] 96.7% | [9] 104% | [10] 116% | [11] 100% | [12] 99.8% | [13] 108% | [14] 85.9% | [15] 154% | [16] 104% | [17] 100% | [18] 127% | [19] 121% | [20] 102%

CC(=O)N1N=C(C2C(=O)N(C)C(=O)N(C)C2=O)CC1c1ccccc1C(=O)O (stereo not given)
inactive: [1] 110% | [2] 98.9% | [3] 95% | [4] 106% | [5] 104% | [6] 95.4% | [7] 107% | [8] 100% | [9] 99.1% | [10] 112% | [11] 102% | [12] 105% | [13] 101% | [14] 87.4% | [15] 97.6% | [16] 98.9% | [17] 94.8% | [18] 91.7% | [19] 94.6% | [20] 97.1%

CC(SC(C)C(=O)N/N=C/c1cccc(Cl)c1)C(=O)N/N=C\c1cccc(Cl)c1 (stereo not given)
active: [9] 7.06%
inactive: [1] 86.5% | [2] 79% | [3] 83.7% | [4] 89.5% | [5] 48.2% | [6] 53.5% | [7] 98.2% | [8] 92.1% | [10] 117% | [11] 95.8% | [12] 94.9% | [13] 63.9% | [14] 90.2% | [15] 105% | [16] 44% | [17] 91.6% | [18] 102% | [19] 48.6% | [20] 68.3%

Nc1ccc(C2=NNC(=O)Cc3cc4c(cc32)OCCO4)cc1Cl
active: [2] 9.09% | [3] -1.14%
inactive: [1] 28.9% | [4] 57.5% | [5] 39.1% | [6] 53% | [7] 29.8% | [8] 38% | [9] 39% | [10] 56.4% | [11] 36.8% | [12] 63.9% | [13] 61.1% | [14] 61.2% | [15] 72.3% | [16] 53.3% | [17] 48.4% | [18] 56.3% | [19] 42.5% | [20] 34.8%

CC(C)[C@@]12C[C@@H](OC(=O)C3CO3)[C@@](C)(O1)[C@@H]1CC[C@@H](C)[C@H]1[C@@H]2OC(=O)/C=C/c1ccccc1 (stereo not given in full)
active: [14] -3.56% | [16] 5.97% | [18] -31.7%
inactive: [1] 98.1% | [2] 93.9% | [3] 80.5% | [4] 94.4% | [5] 76.1% | [6] 86.2% | [7] 97.6% | [8] 77.4% | [9] 88.5% | [10] 110% | [11] 87.9% | [12] 82.3% | [13] 58.6% | [15] 119% | [17] 51.7% | [19] 88.5% | [20] 79.9%

CCN(CC)CCNC(=O)n1cc(-c2ccncc2)c(-c2ccc(Cl)c(OC)c2)n1
inactive: [1] 96.1% | [2] 59.4% | [3] 64.7% | [4] 93% | [5] 90.3% | [6] 88.2% | [7] 94.1% | [8] 72.5% | [9] 92.3% | [10] 90.2% | [11] 96.1% | [12] 61.8% | [13] 90.7% | [14] 69.2% | [15] 26.9% | [16] 77.6% | [17] 99.7% | [18] 95.5% | [19] 98.3% | [20] 82%

C=CCN1C(=O)/C(=c2\sc3n(c2=O)C2C(NN=3)N(CC)C(=O)N2CC)c2ccccc21 (stereo not given)
active: [2] 6.59%
inactive: [1] 15.7% | [3] 23.8% | [4] 26.8% | [5] 22.8% | [6] 22% | [7] 18.5% | [8] 26.1% | [9] 28.9% | [10] 62.4% | [11] 46.5% | [12] 37.3% | [13] 35.8% | [14] 48.3% | [15] 60.6% | [16] 37.6% | [17] 43.2% | [18] 10.7% | [19] 12.8% | [20] 19.1%

Clc1nnc2c3ccccc3ccn12
inactive: [1] 99.9% | [2] 113% | [3] 82.2% | [4] 110% | [5] 102% | [6] 93% | [7] 97.7% | [8] 102% | [9] 109% | [10] 119% | [11] 108% | [12] 105% | [13] 109% | [14] 98.8% | [15] 106% | [16] 105% | [17] 93% | [18] 106% | [19] 92.6% | [20] 104%

CC1CCN(CCCCCOc2ccc3oc4ccc(Cl)cc4c(=O)c3c2)CC1
inactive: [3] 93.5% | [4] 79.6% | [5] 49.5% | [6] 55.1% | [7] 11.6% | [10] 64.7% | [11] 88.1% | [12] 75.1% | [13] 70.9% | [14] 63.1% | [15] 75.7% | [16] 93.8% | [17] 80.3% | [18] 78.7% | [19] 40.4% | [20] 26.6%
active: [1] -21.5% | [2] 1.54% | [8] -43.5% | [9] 7.78%

c1ccc2c(N=NSc3ncnc4nc[nH]c34)c3ccccc3nc2c1
active: [1] -7.02% | [2] 0.967% | [3] 2.72% | [5] 8.63% | [6] -1.78% | [7] -59.4% | [8] -38.7% | [9] -46.6% | [10] -37.6% | [11] -23.6% | [13] 4.81% | [14] 4.86% | [16] -27.8% | [18] -8% | [19] -4.86% | [20] -17.4%
inactive: [4] 12.3% | [12] 16.7% | [15] 36.4% | [17] 19.7%

O=C1/C(=C/c2ccccc2)SC(=Nc2ccccc2)N1Nc1ccccc1
inactive: [3] 24.2% | [4] 23.3% | [12] 18.9% | [14] 14.8% | [15] 31.4% | [16] 10% | [17] 17.1%
active: [1] 9.11% | [2] 5.63% | [5] 6.12% | [6] 9.43% | [7] -95.7% | [8] -4.34% | [9] -62.1% | [10] 8.52% | [11] -25.2% | [13] -58.3% | [18] -33.1% | [19] 6.81% | [20] -1.49%

Reference: PubChem BioAssay (NCI)
